# Screening results deposited in PubChem BioAssay by several laboratories.
# 3CLpro inhibitor: SARS-CoV 3CLpro protease inhibition; P0C6X7; recombinant SARS-CoV 3CLpro, quenched FRET peptide cleavage; inhibition, % at 6 µM; 290,000 compounds, 0.14% hits; in the data active means inhibition above about 12%
# VHR inh abs: blocks human VHR1 dual specificity phosphatase. P51452. AID 1654. 290,000 compounds, 0.52% hits. recombinant VHR phosphatase, pNPP absorbance. inhibition, % at 13.3 µM; in the data active means inhibition above about 50%
# Target sequence (P51452 whole entry, looked up): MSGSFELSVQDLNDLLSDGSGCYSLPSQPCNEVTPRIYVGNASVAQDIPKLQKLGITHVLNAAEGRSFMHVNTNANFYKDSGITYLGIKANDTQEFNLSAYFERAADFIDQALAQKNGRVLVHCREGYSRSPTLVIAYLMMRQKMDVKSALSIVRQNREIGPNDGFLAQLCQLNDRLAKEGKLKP
# RecA splice inh: blocks M. tuberculosis RecA intein splicing | P9WHJ3 | cell-free RecA intein splicing, fluorescence | inhibition, % (concentration not given with the values) | 290,000 compounds, 0.75% hits; in the data active means inhibition above about 30%
# CCHF vOTU inh-1: CCHFV vOTU protease inhibition | 370,000 compounds, 0.55% hits | inhibition, % at 11.5 µM | Pep-AMC fluorescence
# PriA SSB inh: blocks PriA binding to SSB C-terminal tail | AlphaScreen SSBct-PriA binding, biotinylated peptide | inhibition, % at 33 µM | 430,000 compounds, 0.6% hits; in the data active means inhibition mostly above about 37%, no sharp cut-off; inactive means mostly below about 20%
# CCHF vOTU inh-2: CCHFV vOTU protease inhibition, confirmation | shares compounds with CCHF vOTU inh-1 | Recombinant CCHFV vOTU, Pep-AMC fluorescence | inhibition, % at 11.5 µM | 1,900 compounds, 17% hits
# Numbers stand for hits; 0 = inactive; - = not tested or not shown. An excerpt weighted towards active compounds, which were near 1.7% of everything screened. Unless noted, no stated cut-off is given here; in the data, active means inhibition above about 30%; inactive means the rest.
SMILES,3CLpro inhibitor,VHR inh abs,RecA splice inh,CCHF vOTU inh-1,PriA SSB inh,CCHF vOTU inh-2
Nc1ncnc2oc(-c3ccco3)c(-c3ccco3)c12,0,0,0,34,0,0
COc1cc(/C=C(/C#N)C(=O)NCc2ccccc2)cc(OC)c1OC,0,0,0,0,0,-
CCCCOc1cc(NCc2ccccc2)c2ncn(C(C)C)c2c1,-,-,-,37,0,0
O=C(NC(=S)Nc1cccc2cc(O)ccc12)c1ccco1,0,0,0,0,0,-
COC(=O)[C@]12C[C@H](CC(=O)NCCC(C)C)C(=O)N(CCC3=CCCCC3)C1=C[C@H](C(C)(C)C)O[C@@H]2C,-,-,-,30,-,0
O=C(NCc1nccc(N2CCOCC2)n1)c1cnccn1,-,-,-,-,0,-
O=C(O)c1cccc(NC2=C(N3CCOCC3)C(=O)c3ccccc3C2=O)c1,0,0,0,79,0,93
CCCCCn1c(NS(=O)(=O)c2ccc(F)cc2)c(S(=O)(=O)c2ccc(C)cc2)c2nc3ccccc3nc21,-,-,-,-,0,-
Cc1cc(NC(=O)CSc2ncc(-c3ccc(Cl)cc3)o2)ccc1Br,-,-,-,-,0,-
CCOc1cc(/C=C2/NC(=O)N(Cc3ccccc3F)C2=O)ccc1O,0,0,0,0,0,-
CC(C)(C)c1cc(NC(=O)CSc2nnc3scc(-c4ccc(Cl)cc4)n23)cc(C(C)(C)C)c1,-,-,-,-,0,-
COC(=O)C1=C(C)N(Cc2cccc(C(F)(F)F)c2)C(=NCc2ccc(C(F)(F)F)cc2)NC1c1cccc(F)c1 (stereo not drawn),-,-,-,38,-,0
CC1(OC(=O)C2CCCC2)C(=O)C=C2C=C(c3ccsc3)N(C(CO)CO)C=C2C1=O (stereo not drawn),-,0,0,32,0,0
COc1ccc(C(=O)NC(=S)Nc2cccc3cc(O)ccc23)cc1OC,0,0,0,31,0,0
Cc1ccc(S(=O)(=O)Nc2ccccc2C(=O)Nc2nc(-c3ccc(F)cc3)cs2)cc1,0,0,0,30.2,0,0
Cc1nc(-c2ccccc2)sc1C(=O)NCCOc1cccc(C(F)(F)F)c1,-,-,-,-,0,-
O=C(COC(=O)c1n[nH]c2ccccc12)NC(=O)NCc1ccco1,0,0,0,34.9,0,0
COc1cc(S(=O)(=O)N2CCN=C2c2ccccc2)c(OC)cc1Br,-,-,-,-,0,-
CN(C)c1ccc(NC2=C(Cl)C(=O)c3ccccc3C2=O)cc1,0,0,0,56.4,63.6,0
CC(=O)Nc1ccc(Nc2nc3ccccc3nc2NS(=O)(=O)c2ccc(Cl)c([N+](=O)[O-])c2)cc1,-,-,-,31.7,0,0
CC1CCN(c2ccc(/C=N\Nc3nncn3N)cc2[N+](=O)[O-])CC1,0,0,-,87.8,-,0
NC(=O)c1ccccc1NC(=O)Cc1csc2nc(-c3ccccc3)cn12,-,-,-,-,0,-
CCOc1ccc(CCNC(=O)c2ccc(Cl)c(S(=O)(=O)N3CCOCC3)c2)cc1OCC,-,-,0,42,0,0
CCCCCCc1nc(C(N)=O)c2[nH]c(=O)n(-c3ccc(OC)cc3OC)c2n1,0,0,0,29.9,0,0
Cc1cc(Nc2ccc(F)cc2)c2ccccc2n1,-,-,-,0,-,-
SMILES,3CLpro inhibitor,VHR inh abs,RecA splice inh,CCHF vOTU inh-1,PriA SSB inh,CCHF vOTU inh-2
CCCCN(CC(O)COc1cccc(C)c1)CC(O)COc1cccc(C)c1 (stereo not drawn),0,0,0,31,0,0
O=C(NC1CCN(c2nccs2)CC1)c1ccc(S(=O)(=O)N2CCOCC2)cc1,-,-,-,-,0,-
C=CCn1c(=NC(=O)c2ccc(Br)s2)sc2cc(S(N)(=O)=O)ccc21,-,-,-,-,0,-
COCc1cc(N2CCN(C(=O)OC(C)(C)C)C[C@H]2C)ccc1N1C[C@@H](C)O[C@@H](C)C1,-,-,-,34.5,-,0
COc1ccccc1Sc1nc(-c2ccccn2)ncc1OC,0,0,0,0,0,-
CN1C(C(=O)Nc2cccc(O)c2)=CC(c2cccs2)=NS1(=O)=O,0,0,0,33,0,0
C=CCN=c1scc(-c2ccccc2)n1/N=C/c1ccccn1,0,0,0,0,0,-
COc1cc(NCCCCCCN)c2ncccc2c1OC,-,-,-,102.1,0,93.5
Cn1nc(C(C)(C)C)cc1NC(=O)C1(C)CCN1C(=O)CC(c1ccccc1)c1ccccc1 (stereo not drawn),-,-,-,33.3,-,0
FC(F)(F)Oc1ccc(NC2=NCCCS2)cc1,0,0,0,44,0,0
O=C(c1ccc(OC(F)(F)F)cc1)N1CCCC(Cc2nc(-c3cnccn3)no2)C1 (stereo not drawn),-,-,-,-,0,-
COc1ccc(CC(=O)OCC(=O)NC2CCCCCC2)cc1OC,-,-,-,0,0,-
CCN1C(=O)/C(=C/c2ccc(C)s2)NC1=S,0,0,0,31,0,0
Cc1ccccc1C(=O)N1CCN(Cc2nc(C(C)(C)C)cs2)CC1,-,-,-,-,0,-
Cn1nc(-c2ccc(F)cc2)cc1C(=O)Nc1cccc(N2CCCCC2=O)c1,-,-,-,-,0,-
CCc1ccccc1NC(=O)c1csc2nc(-c3ccc(OC)cc3)cn12,-,-,-,-,0,-
COc1ccc(/C=C/C(=O)NCCn2c(C)cc3ccccc32)cc1OC,0,0,0,0,0,-
CCc1ccc(CN(C)C(=O)c2cc(COc3cc(C)c(Cl)c(C)c3)on2)nc1,0,0,0,30,0,0
Cn1nc(CNC(=O)Cc2ccccc2Cl)c2c1CCCC2,-,-,-,-,0,-
Cn1cnc(S(=O)(=O)Nc2ccccc2-c2csc(-c3ccccc3F)n2)c1,-,-,-,-,0,-
CCCc1ccc(Oc2cn[nH]c2-c2ccc(O)c(C)c2O)cc1,0,0,0,36,0,0
CC1Cc2nc(SCC(=O)NCc3ccco3)n(-c3ccccc3)c(=O)c2S1 (stereo not drawn),0,0,0,30,0,0
CCOC(=O)C1(CCc2ccccc2)CCN(C(=O)c2occc2C)CC1,0,0,0,32.2,0,0
CC(=O)[C@H]1[C@@H]2C(=O)N(c3cccc(Cl)c3)C(=O)[C@@H]2[C@H]2c3ccccc3C=CN21,0,0,0,93.5,0,82.0
c1ccc(Cc2nc(-c3ccccn3)no2)cc1,0,0,0,0,0,-
O=C(NCCCn1ccnc1)C(=O)NCC1OCCCN1S(=O)(=O)c1ccc(Cl)cc1 (stereo not drawn),0,0,0,0,0,-
CCOc1ccc(-n2cc[nH]c2=S)cc1,-,-,-,-,0,-
COC(CN(C(=O)CCl)C(C(=O)NC1CCCCC1)c1ccccc1C)OC (stereo not drawn),0,0,0,0,0,-
